# Assay results published in PubChem BioAssay (NCATS).
# Values joined by “and” are separate entries in the source; they are usually repeats but may differ in a detail not shown here. Equal values may be shown once. Records with an inconclusive call do not appear. Active and inactive are the calls of the source. The call rests on the fitted dose curve; in most records, active means well fitted inhibition curve with a large enough effect in the repeat runs; inconclusive means weak or mixed curves; inactive means no such curve, though single readings can be large or run the other way.
# Biological target: Cytochrome P450 2C9 (Homo sapiens) (UniProt P11712)
# Sequence (P11712 whole entry, looked up): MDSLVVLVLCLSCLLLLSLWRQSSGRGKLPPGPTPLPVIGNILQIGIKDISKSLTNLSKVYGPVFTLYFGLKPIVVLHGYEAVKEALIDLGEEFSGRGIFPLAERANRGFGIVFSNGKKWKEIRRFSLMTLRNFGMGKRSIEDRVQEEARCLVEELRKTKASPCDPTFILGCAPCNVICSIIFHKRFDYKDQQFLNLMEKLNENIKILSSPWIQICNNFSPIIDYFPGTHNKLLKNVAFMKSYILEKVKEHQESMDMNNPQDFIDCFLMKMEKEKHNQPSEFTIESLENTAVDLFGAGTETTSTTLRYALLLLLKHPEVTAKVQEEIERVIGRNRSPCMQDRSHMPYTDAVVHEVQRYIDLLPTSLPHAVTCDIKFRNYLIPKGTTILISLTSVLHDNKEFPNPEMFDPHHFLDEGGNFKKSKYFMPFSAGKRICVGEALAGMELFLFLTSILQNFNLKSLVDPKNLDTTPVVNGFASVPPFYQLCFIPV
# Experiment: Cytochrome P450 family 2 subfamily C member 9 (CYP2C9) small molecule antagonists: luciferase biochemical (cell-free) qHTS assay (AID 1645842); further: nearly all actives have a fitted effect of over 55% in size
# Settings: P450-Glo CYP2C9 enzyme assay, luciferin luminescence; series mostly up to 57.4 µM; activity change, negative = inhibition: at the top concentration
# Outline: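 P450-Glo CYP2C9 system: proluciferin substrate with enzyme in mix containing 0.4% BSA, 10 min at room temperature, then NADPH regeneration solution added and incubated 1 h at 37C. Detection reagent stopped reaction; luminescence read after 20 min as RLU.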
# On the % scale 0 is the no-effect control and ±100 the full control effect; potency means the concentration at half of the fitted maximal effect.
Compound,"activity change, negative = inhibition",Potency
NC1CCN(c2nc3c(cc2F)c(=O)c(C(=O)O)cn3-c2ccc(F)cc2F)C1 (centres undefined),2.06% (inactive),–
Oc1c(Cl)cc(Cl)c(Cl)c1Cc1c(O)c(Cl)cc(Cl)c1Cl,–,1.55 µM (active)
CC(C)=CCOc1ccc(/C=C/C(=O)c2ccc(OCC=C(C)C)cc2OCC(=O)O)cc1,–,15.5 µM (active)
CCCN(CCC)S(=O)(=O)c1ccc(C(=O)O)cc1,0.821% (inactive),–
CCCCN1C[C@H](O)[C@@H](O)[C@H](O)[C@H]1CO,8.23% (inactive),–
C[N+]1(CC2COC(c3ccccc3)(C3CCCCC3)O2)CCCCC1 (centres undefined),8.23% (inactive),–
CC(C)CCCC(C)N (centres undefined),8.16% (inactive),–
CCCCCCCCCCCCCCCC(=O)O,12.4% (inactive),–
O=C(O)C(Cc1cc(I)c(O)c(I)c1)c1ccccc1 (centres undefined),–,15.1 µM (active) and 11 µM (active)
CC(=O)Nc1ncc([N+](=O)[O-])s1,-11.2% (inactive),–
C=C[C@H]1CN2CC[C@H]1C[C@H]2[C@H](O)c1ccnc2ccc(OC)cc12,1.49% (inactive),–
Oc1ccccc1C=NCc1ccccc1,4.31% (inactive),–
CCNC(=O)/C=C/c1cccc(Br)c1,-7.92% (inactive),–
Oc1ccc(Cl)cc1Cc1cc(Cl)ccc1O,–,7.76 µM (active)
Cc1cc(NS(=O)(=O)c2ccc(N)cc2)nc(C)n1,–,inactive
CN1CCN(CCC(=O)N2c3ccccc3Sc3ccc(C(F)(F)F)cc32)CC1,13.8% (inactive),–
CN1CCN(c2cc3c(cc2F)c(=O)c(C(=O)O)cn3-c2ccc(F)cc2)CC1,10.1% (inactive),–

Compound,"activity change, negative = inhibition",Potency
C[C@H]1[C@H]2CC[C@H]3[C@@H]4CC=C5C[C@@H](N(C)C)CC[C@]5(C)[C@H]4CC[C@]23CN1C,0.732% (inactive),–
CCc1oc2ccccc2c1C(=O)c1cc(I)c(O)c(I)c1,–,0.347 µM (active)
CC(=O)OCC1=C(C(=O)O)N2C(=O)[C@@H](NC(=O)CSc3ccncc3)[C@H]2SC1,–,11 µM (active)
Cc1nc(-c2ccc(Cl)cc2)oc1COC(C)(C)C(=O)O,0.919% (inactive),–
OC[C@H]1O[C@@H]2O[C@H]3[C@H](O)[C@@H](O)[C@@H](O[C@H]4[C@H](O)[C@@H](O)[C@@H](O[C@H]5[C@H](O)[C@@H](O)[C@@H](O[C@H]6[C@H](O)[C@@H](O)[C@@H](O[C@H]7[C@H](O)[C@@H](O)[C@@H](O[C@H]8[C@H](O)[C@@H](O)[C@@H](O[C@H]1[C@H](O)[C@H]2O)O[C@@H]8CO)O[C@@H]7CO)O[C@@H]6CO)O[C@@H]5CO)O[C@@H]4CO)O[C@@H]3CO,2.47% (inactive),–
CC(=O)O[C@H]1C[C@@H]2CC[C@@H]3[C@H](CC[C@@]4(C)[C@H]3C[C@H]([N+]3(C)CCCCC3)[C@@H]4OC(C)=O)[C@@]2(C)C[C@@H]1N1CCCCC1,9.75% (inactive),–
CN(C)CCOC(=O)C(c1ccccc1)C1(O)CCCC1 (centres undefined),12% (inactive),–
O=C1[C@H](CC[C@H](O)c2ccc(F)cc2)[C@@H](c2ccc(O)cc2)N1c1ccc(F)cc1,–,6.92 µM (active) and 9.52 µM (active)
CCNC(=O)NCc1cccc(Cl)c1,5.05% (inactive),–
CCN(CC)CCOC(=O)C1(c2ccccc2)CCCC1,7.82% (inactive),–
C#C[C@]1(OC(C)=O)CC[C@H]2[C@@H]3CCC4=C/C(=N/O)CC[C@@H]4[C@H]3CC[C@@]21CC,–,952 nM (active) and 7.76 µM (active)
OC[C@H]1O[C@@H](Oc2ccc(O)cc2)[C@H](O)[C@@H](O)[C@@H]1O,9.34% (inactive),–
c1ccc(CC2=NCCN2)cc1,2.05% (inactive),–
Cc1cccc(C)c1NC(=O)CN1CCCC1,6.6% (inactive),–
CN1CCc2cccc3c2[C@H]1Cc1ccc(O)c(O)c1-3,-25.9% (inactive),–
CCOC(=O)C(C#N)=C(c1ccccc1)c1ccccc1,–,2.45 µM (active)
C=C1c2cccc(O)c2C(O)=C2C(=O)[C@]3(O)C(O)=C(C(N)=O)C(=O)[C@@H](N(C)C)[C@@H]3[C@@H](O)[C@H]12,0.599% (inactive),–
